Test results as given in the supplement of paper PMC8371130.
Structures can show the parent of a compound that is named as a salt.

System: HL-1
Assay: relative cell viability (CellTiter-Glo) vs DMSO control (% of DMSO control); higher = more viable cells
In short: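 In 384-well plates, 1000 HL-1 mouse atrial cardiomyocytes per well were plated with compounds at 40, 200, 1000 or 5000 nM in 0.01% DMSO. Hypoxia at 1% O2 for 48 h began one day later and was followed by 24 h of reoxygenation, with parallel plates held in normoxia. CellTiter-Glo luminescence gave cell viability relative to vehicle-treated control cells.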

[1] = oxygen condition: hypoxia 48 h (1% O2) + reoxygenation 24 h, 40 nM
[2] = oxygen condition: hypoxia 48 h (1% O2) + reoxygenation 24 h, 200 nM
[3] = oxygen condition: hypoxia 48 h (1% O2) + reoxygenation 24 h, 1000 nM
[4] = oxygen condition: hypoxia 48 h (1% O2) + reoxygenation 24 h, 5000 nM
[5] = oxygen condition: normoxia 72 h, 40 nM
[6] = oxygen condition: normoxia 72 h, 200 nM
[7] = oxygen condition: normoxia 72 h, 1000 nM
[8] = oxygen condition: normoxia 72 h, 5000 nM

| SMILES | relative cell viability [1] | relative cell viability [2] | relative cell viability [3] | relative cell viability [4] | relative cell viability [5] | relative cell viability [6] | relative cell viability [7] | relative cell viability [8] |
| --- | --- | --- | --- | --- | --- | --- | --- | --- |
| COC(=O)C1=C(C)NC(C)=C(C(=O)OC(C)C)C1c1cccc2nonc12 (stereo not given) [Isradipine] | 106 | 111 | 106 | 104 | 108 | 97.7 | 102 | 110 |
| Cn1c(CNc2ccc(C(=N)N)cc2)nc2cc(C(=O)N(CCC(=O)O)c3ccccn3)ccc21 | 104 | 96 | 102 | 108 | 102 | 102 | 102 | 106 |
| C=C[C@H]1CN2CC[C@H]1C[C@H]2[C@H](O)c1ccnc2ccc(OC)cc12 [Quinine hydrochloride dihydrate] | 103 | 104 | 102 | 104 | 102 | 101 | 103 | 111 |
| Nc1nc(Cl)nc2c1ncn2[C@H]1C[C@H](O)[C@@H](CO)O1 [Cladribine] | 76.2 | 30.7 | 6.18 | 4.06 | 55.5 | 21.9 | 5.2 | 4.23 |
| CC(C)(CO)[C@@H](O)C(=O)NCCC(=O)O [Pantothenic acid] | 100 | 103 | 104 | 108 | 100 | 101 | 99.5 | 106 |
| Cc1onc(-c2ccccc2)c1C(=O)N[C@@H]1C(=O)N2[C@@H]1SC(C)(C)[C@@H]2C(=O)O [Oxacillin sodium monohydrate] | 104 | 107 | 96.5 | 110 | 103 | 101 | 110 | 109 |
| Nc1[nH]cnc2ncnc1-2 [Adenine hydrochloride] | 108 | 105 | 104 | 110 | 100 | 96.4 | 103 | 107 |
| CC[C@H]1OC(=O)C[C@@H](O)[C@H](C)[C@@H](O[C@@H]2O[C@H](C)[C@@H](O[C@H]3C[C@@](C)(O)[C@@H](O)[C@H](C)O3)[C@H](N(C)C)[C@H]2O)[C@@H](CC=O)C[C@@H](C)C(=O)/C=C/C(C)=C/[C@@H]1CO[C@@H]1O[C@H](C)[C@@H](O)[C@@H](OC)[C@H]1OC [Tylosin tartrate] | 102 | 108 | 99.4 | 99 | 101 | 92.6 | 100 | 91.8 |
| C[C@]12CC[C@H](O)CC1=CC[C@@H]1[C@@H]2CC[C@]2(C)C(c3cccnc3)=CC[C@@H]12 [Abiraterone] | 74.6 | 72.2 | 86.7 | 116 | 61.2 | 67.9 | 78.7 | 112 |
| CCCCCCCN(CC)CCCC(O)c1ccc(NS(C)(=O)=O)cc1 (stereo not given) [Ibutilide fumarate] | 103 | 95.7 | 98.8 | 92.9 | 98.3 | 97.9 | 97.3 | 97.6 |
| CC(CCc1ccc(O)cc1)NCC(O)c1ccc(O)cc1 (stereo not given) [Ractopamine HCl] | 103 | 100 | 108 | 60.4 | 98.9 | 104 | 106 | 106 |
| CC1Cc2ccccc2N1NC(=O)c1ccc(Cl)c(S(N)(=O)=O)c1 (stereo not given) [Indapamide] | 106 | 104 | 110 | 114 | 105 | 102 | 106 | 121 |
| CC(C)C[C@H](NC(=O)[C@@H](O)[C@H](N)Cc1ccccc1)C(=O)O [Ubenimex] | 99.1 | 95.6 | 98.2 | 103 | 101 | 98.8 | 99.7 | 108 |
| C#Cc1cccc(Nc2ncnc3cc(OCCOC)c(OCCO)cc23)c1 | 100 | 106 | 107 | 109 | 111 | 104 | 105 | 121 |
| C[C@@H](Oc1cc(-c2cnn(C3CCNCC3)c2)cnc1N)c1c(Cl)ccc(F)c1Cl [Crizotinib] | 94.3 | 92.1 | 99.2 | 70.3 | 98.8 | 98.6 | 87.4 | 52 |
| Cc1cccc(C)c1OCC(C)N (stereo not given) [Mexiletine HCl] | 108 | 105 | 104 | 121 | 103 | 105 | 107 | 123 |
| N=C(N)NC(=O)c1nc(Cl)c(N)nc1N [Amiloride hydrochloride dihydrate] | 101 | 106 | 107 | 118 | 101 | 102 | 106 | 111 |
| CCOc1nc2cccc(C(=O)O)c2n1Cc1ccc(-c2ccccc2-c2nnn[nH]2)cc1 [Candesartan] | 110 | 105 | 110 | 109 | 107 | 109 | 108 | 110 |
| CCC(C)n1ncn(-c2ccc(N3CCN(c4ccc(OCC5COC(Cn6cncn6)(c6ccc(Cl)cc6Cl)O5)cc4)CC3)cc2)c1=O (stereo not given) [Itraconazole] | 99.1 | 101 | 100 | 108 | 103 | 106 | 101 | 107 |
| CCCC1O[C@@H]2C[C@H]3[C@@H]4CCC5=CC(=O)C=C[C@]5(C)[C@H]4[C@@H](O)C[C@]3(C)[C@]2(C(=O)CO)O1 (stereo not given in full) [Budesonide] | 95.2 | 102 | 91.2 | 96.5 | 90.9 | 83.5 | 95.6 | 96.4 |
